Inconclusive results are not listed. A call without a number means that no potency is given here. Active and inactive are the calls of the source. The call rests on the fitted dose curve; in most records, active means well fitted cell-killing curve with a large enough effect; inconclusive means small, poorly fitted or top-dose-only effect, or effect the other way; inactive means flat fitted curve, though single readings scatter.
What follows are compounds tested on Tov-21-G (assay: Primary qHTS to identify gynecologic anti-cancer compounds using libraries of approved drugs and bioactive compounds (AID 1345084; further: nearly all actives have a fitted effect of over 55% in size)). Conditions: Gynecologic cancer cell panel viability, ATPlite luminescence, 48 h; series mostly up to 57.5 µM.
Method in brief: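 48 h compound exposure at 37 C, 5% CO2; five-point qHTS. ATPlite luminescence readout of cell ATP.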
Potency means the concentration at half of the fitted maximal effect.

SMILES | activity change, negative = cytotoxicity | Potency
C/C=C(\C)C(=O)O[C@H]1[C@H](OC(C)=O)[C@]2(CO)[C@H](O)[C@H](O)[C@]3(C)C(=CCC4[C@@]5(C)CC[C@H](O[C@@H]6O[C@H](C(=O)O)[C@@H](O)[C@H](O[C@@H]7OC[C@H](O)[C@H](O[C@@H]8OC[C@H](O)[C@H](O)[C@H]8O)[C@H]7O)[C@H]6O[C@@H]6O[C@H](CO)[C@@H](O)[C@H](O)[C@H]6O)C(C)(C)C5CC[C@]43C)[C@@H]2CC1(C)C (stereo partly specified) | 19.4% [at 6.55 µM] (inactive) | –
C[C@]12CC[C@@H](O)C[C@H]1CC[C@@H]1[C@@H]2CC[C@]2(C)C(=O)CC[C@@H]12 | – | inactive
Clc1ccc(OCC2=NCCN2)cc1Cl | – | inactive
CC12CCC3C(CCC4(O)CC(O)CCC34C=O)C1(O)CCC2C1=CC(=O)OC1 (stereo unspecified) | – | 708 nM (active)
COC(=O)C12C(=O)C(C)(O)C(=O)C1(C)C(C)=CC1C34CCC(OC3=O)C(C)(CO)C4CCC12C (stereo unspecified) | – | inactive
CCN1C[C@]2(COC(=O)c3ccccc3N3C(=O)C[C@H](C)C3=O)CC[C@H](OC)[C@@]34[C@@H]5C[C@H]6[C@H](OC)[C@@H]5[C@](O)(C[C@@H]6OC)[C@](O)([C@@H](OC)[C@H]23)[C@@H]14 | – | inactive
COC(=O)[C@@]12C(=O)C(C)C(=O)[C@]1(C)C(C)=C[C@H]1[C@]3(C=O)CC[C@H](OC(C)=O)C(C)(C)[C@H]3CC[C@@]12C (stereo partly specified) | – | inactive
COC1=CC(=O)O[C@@H](CCc2ccccc2)C1 | – | inactive
Cn1ncnc1COc1nn2c(-c3c(F)cccc3F)nnc2cc1C1CCC1 | – | inactive
C=C[C@H]1[C@H](O[C@@H]2O[C@H](CO)[C@@H](O)[C@H](O)[C@H]2O)OC=C2C(=O)OCC[C@H]21 | – | inactive
C=C(CO)C(=O)O[C@H]1C/C(C)=C/CC/C(CO)=C/[C@H]2OC(=O)C(=C)[C@H]12 | – | inactive
CN(C(=O)Cc1ccccc1)C(CN1CCCC1)c1ccccc1 (stereo unspecified) | – | inactive
C[C@@]1(C(=O)O)CC[C@]2(C)CC[C@]3(C)C4=CC(=O)c5cc(O)c(O)cc5[C@]4(C)CC[C@@]3(C)[C@@H]2C1 | – | inactive
CN1C(=O)N(c2ccc(C#N)c(C(F)(F)F)c2)C(=O)[C@]1(CO)c1ccccc1 | – | inactive
Clc1ccc(N2C[C@H]3CC[C@@H](C2)N3)nn1 | – | inactive
OC1(c2ccc(Cl)cc2)c2ccccc2C2=NCCN21 (stereo unspecified) | – | inactive
COC1CC(=O)C23C(=O)NC(CC(C)C)C2C(C)=C(C)C(OO)C3/C=C(\C)CCC(O)C1O (stereo unspecified) | – | inactive
CO[C@@H]1[C@H](O)[C@@H](O[C@@H]2C[C@H]3CC[C@@H]4C(CC[C@]5(C)[C@@H](C6=CC(=O)OC6)CC[C@]45O)[C@@]3(C)[C@H](O)C2)O[C@H](C)[C@@H]1O[C@@H]1O[C@H](CO)[C@@H](O)[C@H](O)[C@H]1O (stereo partly specified) | – | 199 nM (active)

SMILES | activity change, negative = cytotoxicity | Potency
OCCCCC#Cc1cncc(OC[C@@H]2CCN2)c1 | – | inactive
COC1CC(O[C@H]2CC[C@@]3(C)C(=CCC4C3C(O)[C@@H](O)[C@]3(C)[C@@H](C(C)=O)CC[C@]43O)C2)OC(C)C1OC1CC(OC)C(OC2OC(C)C(O)C(O)C2O)C(C)O1 (stereo partly specified) | -7.27% [at 11.6 µM] (inactive) | –
N#C[C@@H](O[C@@H]1O[C@H](CO[C@@H]2O[C@H](CO)[C@@H](O)[C@H](O)[C@H]2O)[C@@H](O)[C@H](O)[C@H]1O)c1ccccc1 | – | inactive
C=C(C)[C@H]1O[C@H]2CC[C@@]3(C)[C@@](O)(CC[C@H]4[C@@H]5OC(C)(C)[C@H]6C[C@@H]7C(=C)Cc8c(Cl)cc9[nH]c(c5c9c8[C@@]76O)[C@@]43C)[C@]23O[C@@H]3[C@H]1O | – | inactive
CCC(C)(C#N)O[C@@H]1O[C@H](CO)[C@@H](O)[C@H](O)[C@H]1O (stereo partly specified) | – | inactive
O=C(N1CCOCC1)N1CCN(c2ccc(Cl)cc2)CC1 | – | inactive
CN1CCCC1CCOC(c1cc2nccc(C(=O)O)c2[nH]1)c1ccccc1Cl (stereo unspecified) | – | inactive
CCCCCCn1c(=O)c(C(=O)Nc2ccc(C(=O)OCCC)cc2)c(O)c2ccccc21 | 0.105% [at 11.6 µM] (inactive) | –
C=CC(C)(C)c1[nH]c2cccc3c2c1C[C@@H]1[C@@H]3[C@@H](OC(C)=O)[C@H](C)CN1C | – | inactive
CC1=C2C[C@H]3[C@@H](CC=C4C[C@@H](O)CC[C@@]43C)[C@@H]2CC[C@]12O[C@@H]1C[C@H](C)CN[C@H]1[C@H]2C | – | inactive
CC1=CC2/C=C(\C)CCC(O)C3OC(C)(C)OC3CC(=O)OC23C(=O)NC(CC(C)C)C3C1C (stereo unspecified) | – | inactive
CCN1C[C@]2(COC)[C@H](O)C[C@H](OC)[C@]34[C@@H]5C[C@]6(O)[C@H](OC(=O)c7ccccc7)[C@@H]5[C@@](O)([C@H]([C@H](OC)[C@H]23)[C@@H]14)[C@@H](O)[C@@H]6OC | – | inactive
CC(=O)O[C@H]1C[C@@H](OC(C)=O)C(C)(C)C2C[C@@H](O)[C@]3(C)C(CC[C@@]4(C)[C@H](C5=CC(=O)OC5O)C[C@H]5O[C@]543)[C@]21C (stereo partly specified) | – | inactive
COC1C(O)C(C)OC(OC2C(CO)O[C@@H](O[C@@H]3CC4CCC5C(CC[C@]6(C)[C@@H](C7=CC(=O)OC7)CC[C@]56O)[C@@]4(C)[C@H](O)C3)C(O)C2O)C1O (stereo partly specified) | – | 1000 nM (active)
COC1CC(O[C@H]2CC[C@]3(C=O)C4CC[C@]5(C)[C@@H](C6=CC(=O)OC6)CC[C@]5(O)[C@@H]4CC[C@]3(O)C2)OC(C)C1O[C@@H]1O[C@H](CO)[C@@H](O)[C@H](O)[C@H]1O (stereo partly specified) | – | 141 nM (active)
C[C@H]1C(=O)O[C@H]2[C@H](O)[C@]34C5OC(=O)[C@]3(O[C@@H]3OC(=O)[C@H](O)C34[C@H](C(C)(C)C)[C@H]5O)C12O (stereo partly specified) | – | inactive
CC(CCc1ccc(O)cc1)O[C@@H]1O[C@H](CO[C@H]2OC[C@](O)(CO)[C@H]2O)[C@@H](O)[C@H](O)[C@H]1O (stereo partly specified) | – | inactive
C[C@@](O)(COc1ccc(C#N)cc1)C(=O)Nc1ccc(C#N)c(C(F)(F)F)c1 | – | inactive

From PubChem BioAssay (NCATS)
